Bioassay records (PubChem)
Coupling enz: qHTS Assay for Inhibitors of Fructose-1,6-bisphosphate Aldolase from Giardia Lamblia: Coupling assay counterscreen | coupling enzyme system counterscreen, AmpLite Red fluorescence | activity change, negative = inhibition, % at 58.2 µM, hits read low | hit rate 0.67% among 290,000 | AID 2472, 2010; in the data active means activity change below about -30%
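Counterscreen lacking aldolase: glyceraldehyde-3-phosphate coupling-enzyme reagent preincubated 10 min at RT with compound (at 57.5 uM final), then substrate/coupling system with AmpLite Red added; fluorescence read at 525/598 nm after 20 min RT.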
Tau FP inhib: qHTS for Inhibitors of Tau Fibril Formation, Fluorescence Polarization. Microtubule-associated protein tau (Homo sapiens), P10636. K18 P301L tau heparin fibrillization, Alexa594 FP, 6 h. Potency, µM (top dose mostly 57.7 µM), inactives show top-dose activity, negative = inhibition, most hits filed as inhibitors. hit rate 0.39% among 280,000. AID 1468, 2008; further: potency means the concentration at half of the fitted maximal effect; nearly all actives have a fitted effect of over 55% in size
Target sequence (P10636 561-689 P618L limits assumed): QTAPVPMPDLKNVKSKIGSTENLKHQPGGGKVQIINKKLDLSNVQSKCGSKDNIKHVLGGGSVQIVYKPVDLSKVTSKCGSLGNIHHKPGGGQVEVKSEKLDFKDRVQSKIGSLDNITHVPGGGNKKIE
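FP of Alexa 594-tau after heparin (20 uM) induction. Substrate: human K18 P301L, 15 uM unlabeled, 0.24 uM labeled. Buffer 100 mM sodium acetate pH 7. 6 hr, 37 C.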
Tau ThT inhib: qHTS for Inhibitors of Tau Fibril Formation, Thioflavin T Binding; recombinant tau K18 P301L, heparin-induced fibrillization, ThT fluorescence; Potency, µM (highest dose often 57.4 µM), for inactives: at the highest dose activity, negative = inhibition, actives largely listed as inhibitors; hit rate 2.1% among 270,000; AID 1460, 2008; further: potency means the concentration at half of the fitted maximal effect; nearly all actives have a fitted effect of over 55% in size
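K18 P301L tau (15 uM + 0.24 uM Alexa 594-tagged), heparin 20 uM, NaOAc pH 7, 6 h 37 C; ThT 30 uM, 1 h RT, ex 450/em 510 nm.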
Sfp inh: qHTS Assay for Inhibitors of Bacillus subtilis Sfp phosphopantetheinyl transferase (PPTase). hit rate 3.5% among 310,000. Biochemical Sfp PPTase activity, qHTS. AID 1490, 2009. 4'-phosphopantetheinyl transferase ffp (Bacillus subtilis), Q9F4F7. Potency, µM, without a hit: largest response in the series, negative = inhibition, hits mostly inhibitors;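 further: the enzyme is Sfp with the accession as filed and its product quenches rhodamine fluorescence; potency means the concentration at half of the fitted maximal effect; 0% = enzyme reaction without inhibitor and -100% = no enzyme wells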
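Compounds were incubated with enzyme (final 15 nM) for 15 min at room temperature before substrate addition started the reaction. Fluorescence at 525 nm excitation, 598 nm emission was recorded immediately and after 30 minutes.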
JMJD2E inh: qHTS Assay for Inhibitors of Human Jumonji Domain Containing 2E (JMJD2E). Lysine-specific demethylase 4E (Homo sapiens), B2RXH2. AID 2147, 2009. Potency, µM (highest dose often 57.1 µM), for the others: at the highest dose activity change, negative = inhibition, actives largely listed as inhibitors. hit rate 1.6% among 230,000. JMJD2E catalytic domain, FDH-coupled NADH fluorescence (FDH is formaldehyde dehydrogenase);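 further: potency means the concentration at half of the fitted maximal effect; 0% = wells with enzyme and -100% = buffer wells without enzyme; nearly all actives have a fitted effect of over 50% in size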
Target sequence (B2RXH2 1-337 limits assumed): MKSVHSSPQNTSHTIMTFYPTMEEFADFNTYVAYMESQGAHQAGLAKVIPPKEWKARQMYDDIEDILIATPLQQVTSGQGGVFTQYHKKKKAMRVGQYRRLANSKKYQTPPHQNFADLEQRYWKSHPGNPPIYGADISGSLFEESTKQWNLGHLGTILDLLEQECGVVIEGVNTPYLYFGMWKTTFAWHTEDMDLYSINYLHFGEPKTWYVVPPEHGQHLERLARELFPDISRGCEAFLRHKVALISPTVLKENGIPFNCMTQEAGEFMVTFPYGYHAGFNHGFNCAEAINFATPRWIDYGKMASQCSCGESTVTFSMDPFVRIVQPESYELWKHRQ
Tau fluor cs: Counterscreen qHTS for Inhibitors of Tau Fibril Formation, Fluorescence Polarization; AID 1463, 2008; Potency, µM (highest dose often 57.7 µM), for the others: at the highest dose activity change, negative = decrease; tau K18 P301L (four-repeat tau fragment) Alexa594 fluorescence, heparin fibrillization; hit rate 0.93% among 280,000; further: potency means the concentration at half of the fitted maximal effect; nearly all actives have a fitted effect of over 55% in size
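Human K18 P301L tau (15 uM unlabeled plus 0.24 uM Alexa 594-labeled, final) in 100 mM sodium acetate pH 7 was mixed with compound and 20 uM heparin and incubated 6 hr at 37 C.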
* hit, by the source's call; ? = inconclusive; . = no result given; [ ] = dose if it differs, or a comment. An excerpt weighted towards active compounds, which were near 5.3% of everything screened. Unless noted, the call rests on the fitted dose curve; in most records, active means well fitted curve in the direction sought with a large enough effect; inconclusive means small, poorly fitted or top-dose-only effect, or another doubt; inactive means no such curve, though single readings can be large; an effect the other way counts as inactive or inconclusive. Unless noted, on the % scale 0 is the no-effect control and ±100 the full control effect.

SMILES	Coupling enz	Tau FP inhib	Tau ThT inhib	Sfp inh	JMJD2E inh	Tau fluor cs
Cc1ccc(Cl)cc1NC(=O)C(C)n1nnc2sc3c(c2c1=O)CCCC3 (centres undefined)	.	2%	-2%	.	.	-20%
O=C(CSc1nc2ncc(Br)cc2[nH]1)c1ccc([N+](=O)[O-])cc1	2	?	28µM*	-10%	-3%	?
COC(=O)c1cn[nH]c1NC(=S)Nc1ccc(Cl)c(Cl)c1	1	?	-2%	56µM*	2%	-18%
CC(C)C[C@H](NC(=O)[C@@H]1Cc2ccccc2CN1C(=O)OC(C)(C)C)C(=O)NCC1CCC(C(=O)O)CC1 (some centres undefined)	1	-10%	-12%	29%	25µM*	-7%
O=C(Cn1cc(SCc2c(F)cccc2Cl)c2ccccc21)N1CCCCCC1	.	9%	-6%	.	.	-14%
COc1cc(C(=O)N/N=C/c2ccccn2)cc(OC)c1OC	2	-5%	-11%	56µM*	?	4%
COc1ccc(C)cc1NC(=O)c1nnn(-c2c(C)cccc2C)c1C	.	9%	-9%	.	.	-10%
CCc1ccc(NC(=O)CC2C(=O)N(c3ccc(Cl)cc3)C(=O)N2Cc2ccco2)cc1 (centres undefined)	.	?	-3%	.	.	?
Cc1ccc(N/C=C2/Sc3ccccc3NC2=O)cc1	1	8%	?	0%	-3%	-15%
CCOC(=O)c1ccc(-n2c(C)ccc2C)cc1	3	-7%	-4%	-14%	-17%	3%
O=C(Nc1ccc(F)cc1)Nc1csc2ccccc12	-9	2%	.	?	-2%	8.9µM*[quencher]
CCC(=O)C(C(=O)OC)[C@H](CCc1ccccc1)NC(=O)OC (some centres undefined)	0	-11%	0%	10%	-2%	-6%
CN1CCC/C1=C/C=C1\SC(=S)NC1=O	-8	-15%	?	28µM*	1%	-21%
CN(C)CCCN(C(=O)c1ccc(S(=O)(=O)N(C)C2CCCCC2)cc1)c1nc2ccc(Br)cc2s1	.	.	.	40µM*	.	.
Cc1ccccc1OCCCCn1nnc2sc3c(c2c1=O)CCC(C)C3 (centres undefined)	.	2%	-14%	.	.	-14%
COc1cc(OC)c(NC(=O)Nc2c(C)n(C)n(-c3ccccc3)c2=O)cc1Cl	.	-1%	-7%	.	.	-12%
CC(C)C[C@H](NC(=O)[C@H](CCC(N)=O)NC(=O)[C@H](CCCCN)NC(=O)[C@H](CCC(N)=O)NC(=O)[C@@H](N)CCC(=O)O)C(=O)N[C@@H](CCC(N)=O)C(=O)O	.	-3%	-8%	14%	.	-9%
Cc1cc2nc3s/c(=C/c4ccc(-c5ccccc5C(=O)O)o4)c(=O)n3c2cc1C	4	.	.	79µM*	.	.
CCCCCC(=O)NNC(=S)NC(=O)c1ccc([N+](=O)[O-])cc1	5	-7%	?	35µM*	-27%	-4%
COc1ccc(C2CC(=O)Oc3c(C(CCN4CCCCC4)c4ccc(N(C)C)cc4)c(OC)cc(OC)c32)cc1 (centres undefined)	2	4%	?	-10%	-4%	-16%
C[C@H](CCCC(C)(C)O)[C@H]1CC[C@H]2[C@@H]3CC=C4C[C@@H](O)CC[C@]4(C)[C@H]3CC[C@]12C	.	.	.	13%	.	.
COc1ccccc1-c1cc(C(=O)Nc2sc3c(c2C#N)CCCC3)no1	.	?	35µM*	.	.	-22%
O=C(C1CC1)N1CCc2cc(Br)cc(S(=O)(=O)N3CCN(c4cccc(C(F)(F)F)c4)CC3)c21	.	?	-5%	.	.	-20%
CC(C)Oc1ccc(CNC(=O)C2CCCN(S(=O)(=O)c3ccc4c(ccn4C)c3)C2)cc1 (centres undefined)	.	-11%	8%	.	.	1%
Cc1c(Cc2ccccc2)sc(/N=C/c2c(O)ccc3ccccc23)c1C(N)=O	-12	?	28µM*	35µM*	?	32µM*[quencher]
SMILES	Coupling enz	Tau FP inhib	Tau ThT inhib	Sfp inh	JMJD2E inh	Tau fluor cs
Clc1ccccc1-c1nc(/C=N/N2CCOCC2)c2ccccn12	-9	-12%	?	89µM*	?	-24%
O=Cc1ccc(O)cc1O	1	.	.	9%	.	.
O=[N+]([O-])/C(C(Cl)=C(Cl)Cl)=C(\Sc1ccccc1)N1CCCCC1	0	?	25µM*	-15%	-28%	-25%
CCN(CC)C(=O)c1ccccc1NC(=O)c1cccc(S(=O)(=O)N(CC)CC)c1	0	-15%	-1%	5%	-2%	-5%
Cc1ccc(/C=C/C(=O)O)cc1S(=O)(=O)NCc1ccco1	-2	4%	-2%	40µM*	1%	-5%
CCc1nnc(NC2=NCCC2)s1	0	5%	1%	56µM*	?	7%
O=C1Nc2ccc([N+](=O)[O-])cc2OC1CCN1CCN(c2ccccc2)CC1 (centres undefined)	1	1%	10µM*	11%	-1%	-23%
CCCc1nnc(NC(=O)Cc2coc3ccc(C)cc23)s1	.	-5%	-3%	.	.	-5%
O=C1C2C3C=CC(CO)(O3)C2C(=O)N1c1ccccc1-c1ccccc1 (centres undefined)	-3	-7%	?	1.1µM*	-1%	-11%
COc1cccc(Nc2nc3ccc(C)cc3nc2-n2nc(C)cc2C)c1	.	-19%	-17%	.	.	?
COc1cc(SC#N)ccc1N=Cc1c(C)[nH]n(-c2ccc(C)c(C)c2)c1=O	-1	?	18µM*	0%	1%	-19%
COc1ccc2c(c1)c(=O)c(S(=O)(=O)c1ccccc1)cn2CC(=O)Nc1ccc(C)c(Cl)c1	.	?	12%	.	.	?
COc1ccc(C2C(O)C(c3c[nH]c4ccccc34)=NN2C(=O)CCl)cc1 (centres undefined)	0	.	.	-2%	.	.
Nc1nc2[nH]cc(CCc3ccc(C(=O)NC(CCC(=O)O)C(=O)O)cc3)c2c(=O)[nH]1 (centres undefined)	.	.	.	11%	.	.
NS(=O)(=O)c1ccc(N=Nc2ccc(=O)[nH]c2O)cc1	-32*	-22%	16µM*	?	-7%	-16%
NC(C(=O)O)c1nn[nH]n1 (centres undefined)	2	.	.	-7%	.	.
COn1c2c(c3c4no[n+]([O-])c4ccc31)CCCC2	0	2%	?	11%	1%	-17%
O=C(CSc1nnc(CNC(=O)c2ccco2)o1)Nc1ccccc1	4	-3%	1%	8%	0%	-1%
Cc1cccc(C)c1NC(=S)NCCc1ccc(O)c(O)c1	-9	-7%	?	50µM*	1%	-26%
